# The panel holds about 83,000 compounds, 20% with a hit somewhere; the sample as a whole holds those more often.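 Growth was measured after 48 h exposure to one concentration of compound in 96-well plates. Values under 10 count as active.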 Active and inactive are the calls of the source.
# Tested on: IGROV1 ovarian
# Experiment: NCI-60 one-dose screen, 48 h (100 = growth as untreated, 0 = no growth, -100 = all killed)
# Conditions: 10 µM unless noted
row,Compound,growth
1,O=S(=O)(NCCCNc1cc(-c2cn(-c3ccccc3)nc2-c2cccc(O)c2)ccn1)c1ccc(Cl)cc1,27.5% (inactive)
2,COc1ccc(-c2nc3sccn3c2-c2ccnc(NCCCNS(=O)(=O)c3ccc(C)cc3)n2)cc1,33.9% (inactive)
3,O=C1c2ccccc2C(=O)c2c1oc1oc3c(c(=O)c21)c(=O)n(-c1ccccc1)c1ccccc31,71.8% (inactive)
4,C#CCC1(c2ccc(F)c(F)c2)NS(=O)(=O)c2ccccc21 (centres undefined),94.3% (inactive)
5,Cc1nc(Nc2cccnc2)sc1C(=O)/C=C/c1ccc(F)cc1,29.9% (inactive)
6,CCC#CC[C@H]1C/C=C2/C(=O)C=C[C@@H]2C/C=C\CCCC(=O)O1,7.74% (active)
7,CNC(=O)Cc1nc(-c2cccc(NS(=O)(=O)c3c(F)cccc3F)c2F)c(-c2ccnc(Nc3ccccc3)n2)s1,17.5% (inactive)
8,CC(=O)Nc1ccc2c(c1)/C(=C\C=C/c1ccc([N+](C)(C)C)cc1)c1ccccc1-2,67.1% (inactive)
9,COc1cc(OC)cc(-c2n[nH]nc2-c2ccc3c(c2)OCO3)c1,39.5% (inactive)
10,O=C1CCC/C=C\C[C@H]2C=CC(=O)/C2=C/C[C@H](C/C=C\CC(F)(F)F)O1,-25.8% (active)
11,O=C(Nc1cccc(Cl)c1)c1cc([N+](=O)[O-])ccc1O,62.5% (inactive)
12,O=C1N=C(c2c(-c3[nH]c(=O)c4ccc(Br)cc4c3O)c(O)c3ccccc3c2O)C(=O)c2cc(Br)ccc21,-55.9% (active)
13,COc1cc(-n2nc(C(=O)Nc3ccc(C(=O)O)cc3)nc2-c2ccccc2)cc(OC)c1OC,51% (inactive)
14,COc1ccc(OC)c(-c2ccc(-c3ccccc3N)c3[nH]c4ccccc4c23)c1,59.5% (inactive)
15,COc1ccc(S(=O)(=O)Nc2cc(/C=C\c3cc(OC)c(OC)c(OC)c3)cc(OC)c2OC)cc1OC,49.5% (inactive)
16,Cc1cc(NC(=O)COC(=O)c2sc3cc(F)ccc3c2Cl)no1,-31.8% (active)
17,Nc1c(C(=O)Nc2cccc(C(F)(F)F)c2)sc2nc3c(cc12)C(O)CCC3 (centres undefined),54.4% (inactive)
18,CC(=O)C1CCC(C)=CC1=O (centres undefined),102% (inactive)
19,COc1ccc(-c2nc3sccn3c2-c2ccnc(NCCCNS(=O)(=O)c3ccc(F)cc3)n2)cc1,16.3% (inactive)
20,COc1cc(-c2csc(NC(=O)Nc3ccc(Cl)cc3Cl)n2)cc(OC)c1OC,51.7% (inactive)

row,Compound,growth
1,CCSc1nnc(Nc2ccc(C(C)C)cc2)s1,-7.13% (active)
2,CCOC(=O)CC/C(C)=N\Nc1ccc([N+](=O)[O-])cc1,71% (inactive)
3,Cc1ccc2c(c1)C(=O)C(c1c(-c3[nH]c(=O)c4ccc(C)cc4c3O)c(O)c3ccccc3c1O)=NC2=O,6.46% (active)
4,CN(C)CCCNC(=O)C(c1ccccc1)c1ccccc1,117% (inactive)
5,COc1ccc(-c2nnc(COc3ccc(NC(=O)Nc4ccc(Cl)c(C(F)(F)F)c4)cc3F)o2)cc1,26% (inactive)
6,O=c1oc2cc(OS(=O)(=O)c3ccc(F)cc3)ccc2c2c1CCCCC2,95.2% (inactive)
7,Nc1nc(-c2ccccc2)cs1,113% (inactive)
8,COc1ccc(C(=O)/C=C/c2cccc([N+](=O)[O-])c2)c(OC)c1,7% (active)
9,C=CCOc1cccc(/C=C/C(=O)c2sc(Nc3cccnc3)nc2C)c1,62.9% (inactive)
10,Cc1cc(Nc2nc(C(=O)Nc3ccccc3)nc3ccccc23)n[nH]1,39.6% (inactive)
11,CC1CCN(C(=O)CSc2nc3sc4c(c3c(=O)[nH]2)CCCC4)CC1,87.7% (inactive)
12,COc1ccc(-c2nc(-c3nc4ccc(F)cc4[nH]3)cc3c2[nH]c2ccccc23)cc1,27% (inactive)
13,CC/C=C\C[C@H](O)C/C=C1/C(=O)C(Cl)=C[C@@H]1C/C=C\CCCC(=O)O,82.7% (inactive)
14,O=c1[nH]c2ccccc2cc1-c1nnc(Cc2ccccc2)o1,66% (inactive)
15,COc1ccc(C2CC(c3cccs3)=NN2c2ccc(S(=O)(=O)NC(=O)Nc3ccc(C)cc3)cc2)cc1 (centres undefined),108% (inactive)
16,CCSc1nnc(NC(=O)COc2ccc(Cl)cc2C)s1,-17.9% (active)
17,COc1ccc(Cn2c(SC)nc(=O)n(Cc3ccc(Cl)cc3)c2=O)cc1,102% (inactive)
18,O=C(Nc1ccc(Br)c(Cl)c1)c1cc(F)ccc1O,16.2% (inactive)
19,O=C(CCl)NCCNc1nccc(Nc2ccc(S(=O)(=O)Nc3ccccn3)cc2)n1,8.94% (active)

# Reference: PubChem BioAssay (NCI)
